In PubChem BioAssay (NCATS):
Inconclusive results are not listed. A number with no mark means an inactive call. Calls of active or inactive are those of the source. The call rests on the fitted dose curve; in most records, active means well fitted curve in the direction sought with a large enough effect; inconclusive means small, poorly fitted or top-dose-only effect, or another doubt; inactive means no such curve, though single readings can be large; an effect the other way counts as inactive or inconclusive.

Experiment: qHTS of pediatric cancer cell lines to identify multiple opportunities for drug repurposing: Confirmatory screen for TC32 cells (AID 1347118);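 further: cells exposed to compound for 48 h before the read; nearly all actives have a fitted effect of over 65% in size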; further: potency means the concentration at half of the fitted maximal effect; on activity change, negative = cytotoxicity: on the % scale 0 is the no-effect control and ±100 the full control effect
Conditions: TC32 Ewing sarcoma cells viability qHTS; series mostly up to 45.9 µM; activity change, negative = cytotoxicity: at the top concentration
Outline: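 qHTS, TC32, 48 h drug treatment, CellTiter-Glo luminescence as a proxy for metabolically active cells; primary top concentration 46 µM (MIPE 11-pt, NPC 8-pt); confirmatory 11-pt.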

Compound | Potency | activity change, negative = cytotoxicity
CC(NC(C)(C)C)C(=O)c1cccc(Cl)c1 (stereo not given) | 2930 nM (active) | 
O=P1(N(CCCl)CCCl)NCCCO1 (stereo not given) |  | 3.9%
C[C@](O)(CS(=O)(=O)c1ccc(F)cc1)C(=O)Nc1ccc(C#N)c(C(F)(F)F)c1 |  | -72.2%
COc1cccc2c1C(=O)c1c(O)c3c(c(O)c1C2=O)C[C@@](O)(C(=O)CO)CC3OC1CC(N2CCOC(OC)C2)C(O)C(C)O1 (stereo not given in full) | 5.9 nM (active) | 

Experiment: qHTS of pediatric cancer cell lines to identify multiple opportunities for drug repurposing: Confirmatory screen for MG 63 (6-TG R) cells (AID 1347119);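 further: plate controls were DMSO neutral control for no effect and bortezomib for full effect; nearly all actives have a fitted effect of over 55% in size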
Conditions: MG-63 (6-TG resistant) osteosarcoma viability; series mostly up to 45.9 µM; activity change, negative = cytotoxicity: at the top concentration
Text: (§1) Drug repurposing or repositioning has been offered as a strategy for drug development in oncology programs. This approach has special potential for childhood cancers and other rare or orphan diseases, where the expected return on new drug development has been a disincentive to pharmaceuticals.
(§2) In this project we exploit the poly-pharmacology of drugs to discover new indications via phenotypic screening of a panel of 19 well-characterized cell lines derived from solid tumors seen in children and adolescents. The goal is to identify approved drugs with previously unrecognized anticancer properties that has the potential to reveal new mechanisms and biological processes involved in carcinogenesis or drug resistance. We employed a titration-based paradigm (quantitative high-throughput screening or qHTS), where all compounds were tested at multiple concentrations for their effect on cell viability. Concentration-response curves (CRCs) were derived directly from the primary screen, and both potency and efficacy values were used to identify compounds with robust bioactivity profiles. We screened the NIH Chemical Genomics Center (NCGC) Pharmaceutical Collection (NPC) and Mechanism Interrogation Plate (MIPE) small molecule collections of approved and investigational compounds against these cell lines; and measured metabolically active cells after 48 hours of compound treatment as a proxy for cell viability.
(§3) Assay Submitter: Nathalia J. Martinez, National Center for Advancing Translational Sciences, National Institutes of Health, Rockville, MD, USA; email: natalia.martinez@nih.gov
(§4) [1] Shen, M et al. Quantitative high-throughput phenotypic screening of pediatric cancer cell lines identifies multiple opportunities for drug repurposing. Oncotarget 2017 Dec 19;9(4):4758-4772. PMID 29435139.
(§5) The cells were obtained from University of North Carolina (UNC), Pediatric Preclinical Testing Program (PPT), and Coriell Institute (CI).
(§6) qHTS cell viability assay:
(§7) Cells were assayed in growth media at a density of 500-1,000 cells/well. Five microliters of cells were dispensed into 1,536-well, white, solid-bottom, TC-treated plates (Greiner Bio One) using a multidrop dispenser and incubated at 37 degrees C, 5% CO2, under a humidified atmosphere for 5 hours. Twenty-three nanoliters of compounds and controls (neutral control DMSO or positive control bortezomib at final concentration of 2.3 µM) were subsequently transferred by Kalypsys pintool. For primary screens, the MIPE collection was tested at 11-point dilutions (final concentrations range from 0.78 nM to 46 µM) and the NPC collection at 8-point dilutions (final concentrations range from 0.59 nM to 46 µM). Compounds tested in follow-up screens were assayed at 11-point dilutions. Cells were incubated for 48 hours, followed by addition of 3 µL of CellTiter-Glo (Promega). After a 15 min incubation at room temperature, samples were analyzed for luminescence intensity using a ViewLux High-throughput CCD imager equipped with clear filters.

Compound | activity change, negative = cytotoxicity
CC(NC(C)(C)C)C(=O)c1cccc(Cl)c1 (stereo not given) | 9.6%
O=P1(N(CCCl)CCCl)NCCCO1 (stereo not given) | -23.2%
C[C@](O)(CS(=O)(=O)c1ccc(F)cc1)C(=O)Nc1ccc(C#N)c(C(F)(F)F)c1 | -22.9%
CCOP(=S)(OCC)Oc1ccc2c(C)c(Cl)c(=O)oc2c1 | 9.4%
CCCN(CCC)C(=O)Cc1c(-c2ccc(Cl)cc2)nc2ccc(Cl)cn12 | -20.7%

Experiment: qHTS of pediatric cancer cell lines to identify multiple opportunities for drug repurposing: Confirmatory screen for control Hh wild type fibroblast cells (AID 1347121);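 further: plate controls were DMSO for no effect and bortezomib for full effect; nearly all actives have a fitted effect of over 70% in size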
Conditions: viability qHTS; series mostly up to 45.9 µM; activity, negative = cytotoxic: at the top concentration
Outline: (§8)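 Viability after 48 h compound treatment at 37C, 500-1,000 cells/well, read as ATP luminescence with CellTiter-Glo. Primary screens used 11-point (MIPE, 0.78 nM-46 µM) or 8-point (NPC, 0.59 nM-46 µM) final concentrations; follow-up screens used 11-point dilutions.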

Compound | activity, negative = cytotoxic
C[C@]12CCC(=O)C=C1CC[C@@H]1[C@@H]2CC[C@@]2(C)[C@H]1CC[C@]2(C)O | 14%
CC(NC(C)(C)C)C(=O)c1cccc(Cl)c1 (stereo not given) | -6.09%
O=P1(N(CCCl)CCCl)NCCCO1 (stereo not given) | 5.02%
C[C@](O)(CS(=O)(=O)c1ccc(F)cc1)C(=O)Nc1ccc(C#N)c(C(F)(F)F)c1 | 2.79%
O=C(N/N=C/c1ccc([N+](=O)[O-])o1)c1cc([N+](=O)[O-])cc([N+](=O)[O-])c1O | 3.48%
COc1cccc2c1C(=O)c1c(O)c3c(c(O)c1C2=O)C[C@@](O)(C(=O)CO)CC3OC1CC(N2CCOC(OC)C2)C(O)C(C)O1 (stereo not given in full) | -22.6%
CCCN(CCC)C(=O)Cc1c(-c2ccc(Cl)cc2)nc2ccc(Cl)cn12 | 9.42%

Experiment: qHTS of pediatric cancer cell lines to identify multiple opportunities for drug repurposing: Confirmatory screen for U-2 OS cells (AID 1347122); further: nearly all actives have a fitted effect of over 65% in size; further: potency means the concentration at half of the fitted maximal effect;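 on activity change, negative = cytotoxicity: plate controls were DMSO for no effect and bortezomib for full effect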
Conditions: U-2 OS osteosarcoma cell viability; series mostly up to 45.9 µM; activity change, negative = cytotoxicity: at the top concentration
Outline: as §8

Compound | Potency | activity change, negative = cytotoxicity | outcome
CC(NC(C)(C)C)C(=O)c1cccc(Cl)c1 (stereo not given) | 4140 nM (active) |  | 
O=C(O)CCCc1ccc(N(CCCl)CCCl)cc1 |  | 30.5% | 
O=P1(N(CCCl)CCCl)NCCCO1 (stereo not given) |  | 0.199% | 
C[C@](O)(CS(=O)(=O)c1ccc(F)cc1)C(=O)Nc1ccc(C#N)c(C(F)(F)F)c1 |  |  | inactive
O=C(N/N=C/c1ccc([N+](=O)[O-])o1)c1cc([N+](=O)[O-])cc([N+](=O)[O-])c1O |  |  | inactive
CCOP(=S)(OCC)Oc1ccc2c(C)c(Cl)c(=O)oc2c1 |  | 26% | 
COc1cccc2c1C(=O)c1c(O)c3c(c(O)c1C2=O)C[C@@](O)(C(=O)CO)CC3OC1CC(N2CCOC(OC)C2)C(O)C(C)O1 (stereo not given in full) | 73.7 nM (active) |  | 

Experiment: qHTS of pediatric cancer cell lines to identify multiple opportunities for drug repurposing: Confirmatory screen for Rh41 cells (AID 1347123);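 further: 48 h compound exposure; nearly all actives have a fitted effect of over 60% in size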; further: potency means the concentration at half of the fitted maximal effect;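 on activity change, negative = cytotoxic: plate controls were DMSO for no effect and bortezomib for full effect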
Conditions: Rh41 rhabdomyosarcoma cells, viability/cytotoxicity qHTS; series mostly up to 45.9 µM; activity change, negative = cytotoxic: at the top concentration
Outline: as §8

Compound | Potency | activity change, negative = cytotoxic
C[C@]12CCC(=O)C=C1CC[C@@H]1[C@@H]2CC[C@@]2(C)[C@H]1CC[C@]2(C)O | 18500 nM (active) | 
CC(NC(C)(C)C)C(=O)c1cccc(Cl)c1 (stereo not given) | 4650 nM (active) | 
O=C(O)CCCc1ccc(N(CCCl)CCCl)cc1 |  | 7.68%
O=P1(N(CCCl)CCCl)NCCCO1 (stereo not given) |  | 0.733%
O=C(N/N=C/c1ccc([N+](=O)[O-])o1)c1cc([N+](=O)[O-])cc([N+](=O)[O-])c1O |  | -1.93%
CCOP(=S)(OCC)Oc1ccc2c(C)c(Cl)c(=O)oc2c1 |  | 11%
COc1cccc2c1C(=O)c1c(O)c3c(c(O)c1C2=O)C[C@@](O)(C(=O)CO)CC3OC1CC(N2CCOC(OC)C2)C(O)C(C)O1 (stereo not given in full) | 36.9 nM (active) | 
CCCN(CCC)C(=O)Cc1c(-c2ccc(Cl)cc2)nc2ccc(Cl)cn12 | 18500 nM (active) | 

Experiment: qHTS of pediatric cancer cell lines to identify multiple opportunities for drug repurposing: Confirmatory screen for RD cells (AID 1347124);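 further: cells exposed to compound for 48 h before viability readout; on the % scale 0 is the no-effect control and ±100 the full control effect; nearly all actives have a fitted effect of over 65% in size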
Conditions: RD rhabdomyosarcoma cell viability; series mostly up to 45.9 µM; activity change, negative = cytotoxic: at the top concentration
Text: as §1, §2, §3, §4, §5, §6, §7

Compound | activity change, negative = cytotoxic
C[C@]12CCC(=O)C=C1CC[C@@H]1[C@@H]2CC[C@@]2(C)[C@H]1CC[C@]2(C)O | 10.6%
O=C(O)CCCc1ccc(N(CCCl)CCCl)cc1 | -0.683%
O=P1(N(CCCl)CCCl)NCCCO1 (stereo not given) | 7.94%
C[C@](O)(CS(=O)(=O)c1ccc(F)cc1)C(=O)Nc1ccc(C#N)c(C(F)(F)F)c1 | 25.5%
O=C(N/N=C/c1ccc([N+](=O)[O-])o1)c1cc([N+](=O)[O-])cc([N+](=O)[O-])c1O | 12.2%
CCOP(=S)(OCC)Oc1ccc2c(C)c(Cl)c(=O)oc2c1 | 8.37%
CCCN(CCC)C(=O)Cc1c(-c2ccc(Cl)cc2)nc2ccc(Cl)cn12 | 14.4%

Experiment: qHTS of pediatric cancer cell lines to identify multiple opportunities for drug repurposing: Confirmatory screen for Rh18 cells (AID 1347125); further: nearly all actives have a fitted effect of over 55% in size; further: potency means the concentration at half of the fitted maximal effect; on activity change, negative = cytotoxic: on the % scale 0 is the no-effect control and ±100 the full control effect
Conditions: Rh18 rhabdomyosarcoma cells, viability; series mostly up to 45.9 µM; activity change, negative = cytotoxic: at the top concentration
Outline: as §8

Compound | activity change, negative = cytotoxic | Potency
C[C@]12CCC(=O)C=C1CC[C@@H]1[C@@H]2CC[C@@]2(C)[C@H]1CC[C@]2(C)O | -1.9% | 
CC(NC(C)(C)C)C(=O)c1cccc(Cl)c1 (stereo not given) | -26.9% | 
O=C(O)CCCc1ccc(N(CCCl)CCCl)cc1 | -3.37% | 
O=P1(N(CCCl)CCCl)NCCCO1 (stereo not given) | -2.71% | 
C[C@](O)(CS(=O)(=O)c1ccc(F)cc1)C(=O)Nc1ccc(C#N)c(C(F)(F)F)c1 | -1.48% | 
O=C(N/N=C/c1ccc([N+](=O)[O-])o1)c1cc([N+](=O)[O-])cc([N+](=O)[O-])c1O | 15.4% | 
CCOP(=S)(OCC)Oc1ccc2c(C)c(Cl)c(=O)oc2c1 | -21.7% | 
COc1cccc2c1C(=O)c1c(O)c3c(c(O)c1C2=O)C[C@@](O)(C(=O)CO)CC3OC1CC(N2CCOC(OC)C2)C(O)C(C)O1 (stereo not given in full) |  | 52.2 nM (active)
CCCN(CCC)C(=O)Cc1c(-c2ccc(Cl)cc2)nc2ccc(Cl)cn12 | -2.84% | 

Experiment: qHTS of pediatric cancer cell lines to identify multiple opportunities for drug repurposing: Confirmatory screen for Rh30 cells (AID 1347126); further: nearly all actives have a fitted effect of over 55% in size; further: potency means the concentration at half of the fitted maximal effect; on activity change, negative = cytotoxic: on the % scale 0 is the no-effect control and ±100 the full control effect
Conditions: Rh30 rhabdomyosarcoma cell viability; series mostly up to 45.9 µM; activity change, negative = cytotoxic: at the top concentration
Outline: as §8

Compound | activity change, negative = cytotoxic | Potency
C[C@]12CCC(=O)C=C1CC[C@@H]1[C@@H]2CC[C@@]2(C)[C@H]1CC[C@]2(C)O | -25.1% | 
O=C(O)CCCc1ccc(N(CCCl)CCCl)cc1 | -14.3% | 
O=P1(N(CCCl)CCCl)NCCCO1 (stereo not given) | -11% | 
C[C@](O)(CS(=O)(=O)c1ccc(F)cc1)C(=O)Nc1ccc(C#N)c(C(F)(F)F)c1 | 9.66% | 
O=C(N/N=C/c1ccc([N+](=O)[O-])o1)c1cc([N+](=O)[O-])cc([N+](=O)[O-])c1O | 9.62% | 
CCOP(=S)(OCC)Oc1ccc2c(C)c(Cl)c(=O)oc2c1 | 0% | 
COc1cccc2c1C(=O)c1c(O)c3c(c(O)c1C2=O)C[C@@](O)(C(=O)CO)CC3OC1CC(N2CCOC(OC)C2)C(O)C(C)O1 (stereo not given in full) |  | 46.5 nM (active)
CCCN(CCC)C(=O)Cc1c(-c2ccc(Cl)cc2)nc2ccc(Cl)cn12 |  | 7370 nM (active)
